L3MBTL1 block: blocks human L3MBTL1. AlphaScreen L3MBTL1–H3K9me1 peptide binding. Q9Y468. Potency, µM (highest dose often 57.1 µM), for the others: top-dose activity, negative = inhibition, usual class: inhibitors. 230,000 tested, 0.66% active; note: potency is the fitted concentration of half-maximal effect; % is set by controls: 0 for no effect and ±100 for the full control effect; nearly all actives have a fitted effect of over 60% in size
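Read-out is AlphaScreen signal from streptavidin donor and nickel chelate acceptor beads (10 ug/mL final each) bridging L3MBTL1 (50 nM) and biotinylated K9-monomethylated H3(1-15) peptide (75 nM), after 30 min compound exposure at room temperature.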
PI5P4K alpha inh: inhibitors of human PI5P4K alpha; PI5P4Kalpha enzyme, ADP-Glo luminescence, 60 min; hits give low values; 330,000 tested, 1.2% active; P48426; max response, %; AID 652105; active = max response of -50% or lower; inconclusive = between -30% and -50%; inactive = -30% or higher; note: value at the top dose of about 77 µM; % is set by controls: 0 for no effect and ±100 for the full control effect
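Compounds were pin-transferred onto PI5P4Kalpha and substrate in HEPES pH 7.4 buffer with EGTA, CHAPS and 5% DMSO. ATP (5 microM final) started the reaction, which ran 60 minutes at room temperature before ADP-Glo detection.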
HP1b chromo inh: blocks HP1-beta chromodomain binding to methylated histone tails; P83916; Potency, µM (highest dose often 114 µM), for inactives: at the highest dose activity change, negative = inhibition, actives largely listed as inhibitors; 390,000 tested, 0.56% active; AID 540317; AlphaScreen HP1-beta / biotin-H3K9me3 peptide binding; note: potency is the fitted concentration of half-maximal effect; nearly all actives have a fitted effect of over 70% in size
Target sequence (P83916 whole entry, looked up): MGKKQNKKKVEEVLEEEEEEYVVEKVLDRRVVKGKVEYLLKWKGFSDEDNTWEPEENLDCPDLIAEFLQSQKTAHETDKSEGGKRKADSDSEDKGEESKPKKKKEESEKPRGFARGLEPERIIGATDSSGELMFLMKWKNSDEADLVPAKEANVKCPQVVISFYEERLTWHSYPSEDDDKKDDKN
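AlphaScreen: HP1-beta (50 nM) preformed 30 min with biotin-H3(1-18)K9me3 peptide (50 nM) in PBS pH 7.4, 0.01% Tween-20. Compound added for 30 min at RT, then streptavidin donor/nickel chelate acceptor beads (10 ug/mL) for 30 min.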
JMJD2A Tudor inh: JMJD2A Tudor domain (human) inhibition; O75164; AlphaScreen JMJD2A-Tudor / H3K4me3 peptide binding; Potency, µM (series often up to 114 µM), inactives show at the highest dose activity change, negative = inhibition, actives largely listed as inhibitors; 390,000 tested, 4.4% active; AID 504339; note: potency is the fitted concentration of half-maximal effect; % is set by controls: 0 for no effect and ±100 for the full control effect; nearly all actives have a fitted effect of over 50% in size
G9a block: G9a (human) methyltransferase inhibition; 350,000 tested, 8.8% active; Q96KQ7; Potency, µM (top dose mostly 102 µM), inactives show at the highest dose activity, negative = inhibition, usual class: inhibitors; G9a H3K9 monomethylation, AlphaScreen, 2 h; AID 504332; note: potency is the fitted concentration of half-maximal effect; % is set by controls: 0 for no effect and ±100 for the full control effect; nearly all actives have a fitted effect of over 75% in size
Target sequence (Q96KQ7 913-1193 limits assumed): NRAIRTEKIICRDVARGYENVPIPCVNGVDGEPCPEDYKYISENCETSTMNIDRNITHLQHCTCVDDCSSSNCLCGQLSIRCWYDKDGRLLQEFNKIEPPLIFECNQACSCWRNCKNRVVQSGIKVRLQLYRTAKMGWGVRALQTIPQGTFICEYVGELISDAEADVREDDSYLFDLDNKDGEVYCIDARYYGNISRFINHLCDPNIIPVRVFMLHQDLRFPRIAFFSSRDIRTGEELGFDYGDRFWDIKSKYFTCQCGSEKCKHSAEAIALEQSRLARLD
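Methyltransferase reactions run at room temperature for 2 h (20 nM enzyme, 500 nM biotin-H3K9 peptide, 20 uM SAM) after a 15 min compound preincubation; product detected by AlphaScreen beads and anti-H3K9me1 antibody.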
BAZ2B block: inhibitors of human BAZ2B bromodomain. Q9UIF8. AlphaScreen BAZ2B-H3K14Ac peptide displacement. Potency, µM (titrated, usually from 114 µM), inactives show top-dose activity change, negative = inhibition, usual class: inhibitors. 360,000 tested, 4.4% active; note: potency is the fitted concentration of half-maximal effect; % is set by controls: 0 for no effect and ±100 for the full control effect; nearly all actives have a fitted effect of over 60% in size
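AlphaScreen displacement: compounds (up to 110uM) incubated 30 min at room temperature with a preformed 50 nM BAZ2B/50 nM biotinylated H3K14Ac peptide complex in PBS pH 7.4 with Tween-20. Donor and acceptor beads at 10 ug/mL final added, 20 min light-protected before reading.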
Numbers without * were called inactive; [ ] = dose if it differs, or a comment. Shown are actives, neighbours in structure and some others; about 11% of the full set was active somewhere. Unless noted, calls come from the whole dose curve; as a rule, active = well fitted inhibition curve with a large enough effect; inconclusive = small, poorly fitted or top-dose-only effect; inactive = no such curve, though single readings can be large or run the other way.

`Cc1ccc([N+](=O)[O-])c(OCCN2CCc3ccccc3C2)c1` gave L3MBTL1 block -2.5%, PI5P4K alpha inh 1.4, HP1b chromo inh inconclusive, JMJD2A Tudor inh 20µM*, G9a block 10µM* and BAZ2B block 50.1µM*.
Screening N#Cc1c(NC(=O)/C=C/c2ccco2)sc2c1CCCC2 returned L3MBTL1 block -19.3%, PI5P4K alpha inh -62.9*, HP1b chromo inh 6.9%, JMJD2A Tudor inh -26.9%, G9a block inconclusive and BAZ2B block inconclusive.
CCCCOC(=O)c1ccc(NC(=O)CSc2nc3c(c(=O)[nH]2)CCCC3)cc1 was read as HP1b chromo inh 10.4%, JMJD2A Tudor inh -9.9%, G9a block inconclusive and BAZ2B block -14.3%.
CC(=O)Nc1sc2c(c1CN1CCN(c3ccccn3)CC1)CCCC2 was read as L3MBTL1 block -15.7%, HP1b chromo inh -21.7%, JMJD2A Tudor inh inconclusive, G9a block 31.6µM* and BAZ2B block inconclusive.
Cc1ccc(N2CCN(c3ccc(C)cc3)C2c2ccncc2)cc1 was read as L3MBTL1 block inconclusive, PI5P4K alpha inh 3.5, HP1b chromo inh inconclusive, JMJD2A Tudor inh -32.9%[11.4 µM], G9a block 35.5µM* and BAZ2B block -77.3%.
For COCCCNc1nc(N)c([N+](=O)[O-])c(Nc2cc(OC)ccc2OC)n1 the results were L3MBTL1 block -2.9%, PI5P4K alpha inh 2.4, HP1b chromo inh 10.0%, JMJD2A Tudor inh -1.8%, G9a block -6.1% and BAZ2B block -1.9%.
Screening CC1C(=O)N(C)C(=O)c2nc[nH]c21 (centres undefined) returned G9a block 14.9%[12.7 µM].
For CCOC(=O)c1c(C)[nH]c(C)c1S(=O)(=O)NCC(=O)N1CCN(c2ccccc2OC)CC1 the results were HP1b chromo inh 31.4%, JMJD2A Tudor inh -5.8%, G9a block -1.3%[59 µM] and BAZ2B block -26.6%.
`COc1ccc(C2NC(=S)NC3=C2CCCC3=C2SCCS2)cc1` (centres undefined) gave L3MBTL1 block -2.5%, PI5P4K alpha inh -18.2, HP1b chromo inh -5.2%, JMJD2A Tudor inh -27.1%, G9a block inconclusive and BAZ2B block 31.6µM*.
Screening COc1cc(NS(C)(=O)=O)ccc1Nc1c2ccccc2nc2ccccc12 returned L3MBTL1 block -9.3%, PI5P4K alpha inh 5.1, HP1b chromo inh -5.7%, JMJD2A Tudor inh inconclusive, G9a block 11.9µM* and BAZ2B block inconclusive.
COc1ccc(OCc2nc3c4cc(OC)c(OC)cc4nc(=S)n3[nH]2)cc1 was read as L3MBTL1 block 8.5%, PI5P4K alpha inh 1.2, HP1b chromo inh 34.2%, JMJD2A Tudor inh -19.9%, G9a block 1µM* and BAZ2B block 10.0%.
Screening CCNc1ncc2nc(-c3ccc(Cl)cc3)c(=O)n(-c3ccc(OC)cc3)c2n1 returned G9a block 3.3%[0.501 µM].
For CCC(C)n1c(=N)c(C(=O)NCc2ccccc2)cc2c(=O)n3cc(C)ccc3nc21 (centres undefined) the results were HP1b chromo inh 45.4%, JMJD2A Tudor inh -2.4%, G9a block 7.4%[59 µM] and BAZ2B block -0.5%.
CCOc1cc(-c2ccc(OC(=O)c3ccc(OC)cc3)c(OC)c2)cc(=O)c2c(C)oc(C)c12 was read as HP1b chromo inh -7.5%, JMJD2A Tudor inh inconclusive, G9a block 15.8µM* and BAZ2B block inconclusive.
For COc1ccc(C(=O)OCC(N)=O)cc1[N+](=O)[O-] the results were L3MBTL1 block 6.2%, PI5P4K alpha inh 2.7, HP1b chromo inh 33.5%, JMJD2A Tudor inh -10.8%, G9a block 10.8%[59 µM] and BAZ2B block 2.9%.
`COc1ccc(C2C(C(C)=O)=C(O)C(=O)N2CCN(C)C)cc1OC` (centres undefined) gave L3MBTL1 block 2.5%, G9a block 50.1µM* and BAZ2B block -11.1%.
